Experimental data: PubChem BioAssay
Activity calls are given as the source filed them.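 The calls were made as follows, unless noted: active = inhibition at or above 50% at 10 µM; inactive = inhibition below 50%.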

Experiment: blockers of RIG-like receptor reporter activation – cell-based, Sendai virus stimulus, luciferase, 10K MLSCN set, TLR/RLR signaling modifier project, primary screen (AID 602276);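 also: firefly luciferase from ISG56 promoter only with Renilla not read in this screen; 0% = Sendai virus plus DMSO and 100% = medium plus DMSO without virus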
Conditions: HEK293 RL24 IRF3 luciferase reporter, at 10 µM, hits give high values

| SMILES | inhibition |
| --- | --- |
| O=C(c1ccco1)N1CCN(c2nc(C(F)(F)F)nc3c2nnn3Cc2ccccc2)CC1 | 3.06% (inactive) |
| O=C(CSc1nnc(SCc2ccc(Cl)cc2)s1)N1CCN(C(=O)c2ccco2)CC1 | -1.92% (inactive) |
| CCOC(=O)CCNC(=O)Nc1ccc2nc(C)n(Cc3ccccc3Cl)c(=O)c2c1 | 1.46% (inactive) |
| CC(=O)N1CCN(c2ccc(NC(=O)c3ccc(C(C)(C)C)cc3)cc2)CC1 | -19.2% (inactive) |
| COc1ccc(-n2cnnc2SCCC#N)cc1 | 6.27% (inactive) |
| O=S(CC(O)COCc1ccc(Cl)cc1)c1ccccn1 (stereo not given) | 18.9% (inactive) |
| CN1C(=O)C(O)(CC(=O)c2ccc(F)cc2)c2cc(Br)ccc21 (stereo not given) | 22.4% (inactive) |
| CCn1cc(C(=O)NCC2CCCO2)c(=O)c2cc(S(=O)(=O)N(C)C)ccc21 (stereo not given) | -12.7% (inactive) |
| OC1(c2cccc(C(F)(F)F)c2)CCNCC1 | 18.9% (inactive) |
| N#Cc1c(N2CCCC2)nc(N)c2c(N)nc(N3CCCC3)cc12 | -6.36% (inactive) |
| COc1ccc2cc(CN(Cc3ccco3)C(c3nnnn3C3CCCCC3)C(C)C)c(=O)[nH]c2c1 (stereo not given) | 11.1% (inactive) |
| COc1ccc(C2CC(c3ccc(C)cc3)Nc3ncnn32)cc1 (stereo not given) | 7.28% (inactive) |
| Cc1cc(NC(=O)C23CCC(C)(C(=O)O2)C3(C)C)no1 (stereo not given) | 4.18% (inactive) |
| Cc1cc(C)cc(NC(=O)c2nnn(Cc3cc(C)ccc3C)c2N)c1 | 44.9% (inactive) |
| CC1=C(C(=O)OC(C)C)C(C2CC=CCC2)NC(=O)N1 (stereo not given) | 0.205% (inactive) |
| O=C1NC(c2ccco2)Nc2ccccc21 (stereo not given) | -17.2% (inactive) |
| CCOC(=O)Cc1csc(NC(=O)CSc2nnc(-c3ccncc3)n2Cc2ccco2)n1 | 10.4% (inactive) |
| CC1=C(C(=O)N2CCOCC2)C(c2ccsc2)C2=C(CCCC2=O)N1 (stereo not given) | 19.4% (inactive) |
| Cc1c(C(=O)NCc2ccoc2)oc2ccc3c(c12)C(=O)CC(C)(C)O3 | -46% (inactive) |
| COc1ccc(C(O)Cn2c(=N)n(CCCN(C)C)c3ccccc32)cc1 (stereo not given) | -10.7% (inactive) |

| SMILES | inhibition |
| --- | --- |
| COc1ccccc1CC(=O)Nc1ccc(OC)c(OC)c1 | 14.5% (inactive) |
| CCc1nnc(NC(=O)c2ccc(S(=O)(=O)NCC(C)C)cc2)s1 | -15.9% (inactive) |
| CCOc1ccc(NC(=O)CN2CCN(CC(=O)c3ccc(OCC)cc3)CC2)cc1 | 10.7% (inactive) |
| COc1ccc(OC)c(C(=O)c2ccc(C(=O)O)cc2)c1 | 16.7% (inactive) |
| COCCN(CC(=O)Nc1ccccc1C)S(=O)(=O)c1ccc(S(=O)(=O)N2CCCC2)cc1 | 7.63% (inactive) |
| Cc1ccc(C)c(N2CCN(CCCNC(=O)Cn3cc4c(n3)CCCCC4)CC2)c1 | 7.36% (inactive) |
| Nc1cccc2c1C(=O)N(c1ccccc1)C2=O | -20.4% (inactive) |
| CC(C)COc1ccc(-c2nnn(CC(=O)N3CCCC3)n2)cc1 | -2.78% (inactive) |
| CCOc1cc(C2NC(=O)N(C)C(C)=C2C(=O)OC)cc(Br)c1O (stereo not given) | -0.511% (inactive) |
| C/C(=C\C(=O)c1ccc(F)cc1)Nc1ccc(N2CCOCC2)cc1 | -13.9% (inactive) |
| CCC(C)NC(=O)CS(=O)(=O)Cc1nc(-c2cccc(OC)c2)oc1C (stereo not given) | 9.35% (inactive) |
| COc1ccc(/C=N/n2cnnc2SCc2ccc(OC)cc2)cc1 | 6.24% (inactive) |
| CCOc1ccc(C2CC(c3ccccc3C)n3nc(N)nc3N2)cc1 (stereo not given) | 10.4% (inactive) |
| COc1ccccc1-c1nnc(SCC(=O)N2CC(C)CC(C)C2)o1 (stereo not given) | 21.4% (inactive) |
| Cc1ccnc(NC(=O)C2CCCN(S(=O)(=O)c3cnc[nH]3)C2)c1 (stereo not given) | -13.6% (inactive) |
| Cc1cc(C)c2cc3c(ccn3C3OC[C@H](O)[C@H](O)[C@H]3O)cc2n1 (stereo not given in full) | 15.4% (inactive) |
| CC(=O)NCc1cccc(CNC(C)=O)n1 | 12% (inactive) |
| Cc1ccc2[nH]c(=O)c(C(c3nnnn3CCc3ccccc3)N3CCOCC3)cc2c1 (stereo not given) | 0.935% (inactive) |
| O=c1c2ccc(-c3nnc4n3-c3ccccc3SC4)cc2nc2n1CCCCC2 | 11.2% (inactive) |
| Cc1sc2nc(SCC(=O)NCCO)n(C)c(=O)c2c1C | 5.26% (inactive) |

Experiment: TLR3 IRF3 reporter activation blockers – cell-based, poly I:C stimulus, luciferase, 10K MLSCN set, primary screen (AID 602277;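 active = inhibition of the reporter signal at or above 50%; inactive = inhibition below 50%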)
Conditions: HEK293-TLR3 RL24 IRF3 luciferase reporter, at 10 µM, hits give high values

| SMILES | inhibition |
| --- | --- |
| O=C(c1ccco1)N1CCN(c2nc(C(F)(F)F)nc3c2nnn3Cc2ccccc2)CC1 | -42% (inactive) |
| O=C(CSc1nnc(SCc2ccc(Cl)cc2)s1)N1CCN(C(=O)c2ccco2)CC1 | -7.44% (inactive) |
| CCOC(=O)CCNC(=O)Nc1ccc2nc(C)n(Cc3ccccc3Cl)c(=O)c2c1 | -9.46% (inactive) |
| CC(=O)N1CCN(c2ccc(NC(=O)c3ccc(C(C)(C)C)cc3)cc2)CC1 | -42.5% (inactive) |
| COc1ccc(-n2cnnc2SCCC#N)cc1 | 12% (inactive) |
| O=S(CC(O)COCc1ccc(Cl)cc1)c1ccccn1 (stereo not given) | 23.8% (inactive) |
| CN1C(=O)C(O)(CC(=O)c2ccc(F)cc2)c2cc(Br)ccc21 (stereo not given) | 41.2% (inactive) |
| CCn1cc(C(=O)NCC2CCCO2)c(=O)c2cc(S(=O)(=O)N(C)C)ccc21 (stereo not given) | 1.32% (inactive) |
| OC1(c2cccc(C(F)(F)F)c2)CCNCC1 | 22.1% (inactive) |
| N#Cc1c(N2CCCC2)nc(N)c2c(N)nc(N3CCCC3)cc12 | 2.26% (inactive) |
| COc1ccc2cc(CN(Cc3ccco3)C(c3nnnn3C3CCCCC3)C(C)C)c(=O)[nH]c2c1 (stereo not given) | -3.61% (inactive) |
| COc1ccc(C2CC(c3ccc(C)cc3)Nc3ncnn32)cc1 (stereo not given) | 16.4% (inactive) |
| Cc1cc(NC(=O)C23CCC(C)(C(=O)O2)C3(C)C)no1 (stereo not given) | 10.3% (inactive) |
| Cc1cc(C)cc(NC(=O)c2nnn(Cc3cc(C)ccc3C)c2N)c1 | 14.5% (inactive) |
| CC1=C(C(=O)OC(C)C)C(C2CC=CCC2)NC(=O)N1 (stereo not given) | 9.1% (inactive) |
| O=C1NC(c2ccco2)Nc2ccccc21 (stereo not given) | 99.3% (active) |
| CCOC(=O)Cc1csc(NC(=O)CSc2nnc(-c3ccncc3)n2Cc2ccco2)n1 | 10.6% (inactive) |
| CC1=C(C(=O)N2CCOCC2)C(c2ccsc2)C2=C(CCCC2=O)N1 (stereo not given) | 20.8% (inactive) |
| Cc1c(C(=O)NCc2ccoc2)oc2ccc3c(c12)C(=O)CC(C)(C)O3 | -231% (inactive) |
| COc1ccc(C(O)Cn2c(=N)n(CCCN(C)C)c3ccccc32)cc1 (stereo not given) | -0.929% (inactive) |

| SMILES | inhibition |
| --- | --- |
| COc1ccccc1CC(=O)Nc1ccc(OC)c(OC)c1 | 21.7% (inactive) |
| CCc1nnc(NC(=O)c2ccc(S(=O)(=O)NCC(C)C)cc2)s1 | -61.5% (inactive) |
| CCOc1ccc(NC(=O)CN2CCN(CC(=O)c3ccc(OCC)cc3)CC2)cc1 | 24.5% (inactive) |
| COc1ccc(OC)c(C(=O)c2ccc(C(=O)O)cc2)c1 | 18.4% (inactive) |
| COCCN(CC(=O)Nc1ccccc1C)S(=O)(=O)c1ccc(S(=O)(=O)N2CCCC2)cc1 | 13.5% (inactive) |
| Cc1ccc(C)c(N2CCN(CCCNC(=O)Cn3cc4c(n3)CCCCC4)CC2)c1 | 19% (inactive) |
| Nc1cccc2c1C(=O)N(c1ccccc1)C2=O | -40.4% (inactive) |
| CC(C)COc1ccc(-c2nnn(CC(=O)N3CCCC3)n2)cc1 | -17.8% (inactive) |
| CCOc1cc(C2NC(=O)N(C)C(C)=C2C(=O)OC)cc(Br)c1O (stereo not given) | 5.13% (inactive) |
| C/C(=C\C(=O)c1ccc(F)cc1)Nc1ccc(N2CCOCC2)cc1 | -43.6% (inactive) |
| CCC(C)NC(=O)CS(=O)(=O)Cc1nc(-c2cccc(OC)c2)oc1C (stereo not given) | 4.33% (inactive) |
| COc1ccc(/C=N/n2cnnc2SCc2ccc(OC)cc2)cc1 | 0.256% (inactive) |
| CCOc1ccc(C2CC(c3ccccc3C)n3nc(N)nc3N2)cc1 (stereo not given) | 25% (inactive) |
| COc1ccccc1-c1nnc(SCC(=O)N2CC(C)CC(C)C2)o1 (stereo not given) | 29.2% (inactive) |
| Cc1ccnc(NC(=O)C2CCCN(S(=O)(=O)c3cnc[nH]3)C2)c1 (stereo not given) | 7.28% (inactive) |
| Cc1cc(C)c2cc3c(ccn3C3OC[C@H](O)[C@H](O)[C@H]3O)cc2n1 (stereo not given in full) | 27.3% (inactive) |
| CC(=O)NCc1cccc(CNC(C)=O)n1 | 14.4% (inactive) |
| Cc1ccc2[nH]c(=O)c(C(c3nnnn3CCc3ccccc3)N3CCOCC3)cc2c1 (stereo not given) | 26.5% (inactive) |
| O=c1c2ccc(-c3nnc4n3-c3ccccc3SC4)cc2nc2n1CCCCC2 | 14.5% (inactive) |
| Cc1sc2nc(SCC(=O)NCCO)n(C)c(=O)c2c1C | 26% (inactive) |
